The results in this text go back to PubChem BioAssay AID602477 (National Center for Advancing Translational Sciences (NCATS), 2012).

Each structure is given as a SMILES string. Inconclusive results are not listed. A number with no mark means an inactive call. Calls of active or inactive are those of the source. The call rests on the fitted dose curve; in most records, active means well fitted activation curve with a large enough effect; inconclusive means small, poorly fitted or top-dose-only effect; inactive means no such curve, though single readings can be large or run the other way.

The assay in a line: FLuc inhibitory activity for the follow-up compounds in a cell-based assay to assess the activity of miR-21. The note with it: HeLa miR-21-FLuc reporter, luciferase luminescence, 48 h; series mostly up to 38.3 µM; activity change, positive = activation: at the top concentration. An excerpt:
NCGC Assay Overview: Firefly (Photinus pyralis) luciferase is one of the most commonly used transcriptional reporters. It is considered one of the more dynamically responsive reporters - that is, responsive to changes in reporter transcription - as it requires no post-translational modifications and is enzymatically active directly after protein synthesis (Wood, 1998). With no endogenous expression in mammalian cells and without the requirement of external excitation, it offers very little background signal, thus generally providing excellent signal to background for most assays. Previous profiling work to determine the prevalence of compounds that affect FLuc enzymatic activity (PubChem AID 411) identified that ~3% of the MLSMR library (then at ~72K) inhibited FLuc (Auld et al., 2008). […] Of the compounds identified in this profile that inhibited FLuc, 151 compounds were selected for further analysis, in an effort to better understand their mode of inhibiting FLuc. The assay described here was to determine the activity of the compounds in a cell-based firefly luciferase reporter gene assay originally designed to identify antagonists of miR-21. Compounds that inhibit miR-21 or compounds that stabilize FLuc intracellularly are identified as active compounds in the assay.
NCGC Assay Protocol Summary: Reagents: In-house detection reagent: 300mM Tris-HCl, 300mM Trizma base, 300mM MgCl, 1% Triton-X100, 5mM DTT, 500uM Coenzyme A trilithium salt (Sigma #C3019),450uM ATP (Sigma #A7699), 1mM D-luciferin sodium salt monohydrate (Biosynth #L8240) HeLa cells stably expressing firefly luciferase (FLuc) under the control of a CMV promoter (upstream) and a miR-21 binding sequence directly downstream of the gene. These cells endogenously express miR-21. Control compounds used were two known firefly luciferase inhibitors (3-(5-(3-chlorophenyl)-1,2,4-oxadiazol-3-yl)benzoic acid and 5-(2-fluorophenyl)-3-phenyl-1,2,4-oxadiazole), and DMSO. Assay Summary: 6uL of HeLa miR-21-FLuc cells in assay buffer (DMEM, Invitrogen #21063-029; 10% FBS, HyClone #SH30071.03) were dispensed at 2000cells/well (3.3 x 10^5 cells/mL) into Greiner solid-white TC-treated 1536-well plates using a Multidrop Combi (Thermo Fisher Scientific). Plates were incubated for one hour at 37 degree Celsius, 95% humidity, 5% CO2. These assay plates were then treated with 23nL of compound or DMSO using a Kalypsys pin tool, which allows for delivery of a 12-point titration of each compound to the assay plate, with a final compound concentration ranging from approximately ~38uM to 0.2nM. Assay plates were then incubated for 48 hours. After incubation, plates were allowed to come to RT for one hour prior to delivery of 3uL of 3X luciferase detection reagent. After a 15 minute incubation to allow for cell lysis, luciferase activity was measured using a ViewLux CCD imager (PerkinElmer), with an average exposure time of 2-12 seconds.
On to `O=C(O)c1cccc(NC(=O)c2cccc(S(=O)(=O)Nc3cccc(F)c3)c2)c1`, for which the “activity change, positive = activation” value is 7.01%.
For `Oc1ccc(-c2nc3ccccc3s2)c(O)c1`, the Potency was 11.3 µM (active).
Take `COc1ccc2nc(NC(=O)c3ccco3)sc2c1`: the Potency was 0.1 µM (active).
Take `O=C(Nc1ccccc1C(=O)O)c1cc(S(=O)(=O)Nc2ccccc2)ccc1Cl`: the “activity change, positive = activation” value was 6.76%.
On the same count and under the same terms, in the case of `Cc1ccc(S(=O)(=O)N2CCOCC2)cc1C(=O)Nc1ccccc1C(=O)O` it was -39.9%.
Take `O=C(O)c1ccc(NC(=O)c2cccc(C(=O)Nc3ccc(C(=O)O)cc3)c2)cc1`: the “activity change, positive = activation” value was 8.99%.
`Nc1cccc(-c2nc3ccc(N)cc3s2)c1`: the Potency was 1.79 µM (active).
On to `Cc1ccc(C(=O)Nc2cccc(C(=O)O)c2)cc1S(=O)(=O)N1CCCCC1`, for which the Potency was 0.565 µM (active).
Same read-out and setting: with `O=C(Nc1ccccc1C(=O)O)c1ccc(Cl)c(S(=O)(=O)N2CCOCC2)c1` the figure was 12.6 µM (active).
With `CC(C)CC(=O)Nc1cccc(C(=O)Nc2ccccc2C(=O)O)c1`, the “activity change, positive = activation” value was 9.15%.
Turning to `CCn1c(C)nc2cc(-c3nc4n(n3)Cc3ccccc3-4)ccc21`, the Potency is 0.1 µM (active).
As for `CC(C)C(=O)Nc1cccc(C(=O)Nc2ccccc2C(=O)O)c1`, the “activity change, positive = activation” value is 31.7%.
For `O=C(O)c1ccc(NC(=O)c2cc(S(=O)(=O)N3CCCCC3)c(Cl)cc2Cl)cc1`, the “activity change, positive = activation” value is 8.46%.
In the case of `COc1cccc(OC)c1C(=O)Nc1cccc(C(=O)Nc2cccc(C(=O)O)c2)c1`, the “activity change, positive = activation” value is 12.7%.
`CCc1noc(C)c1C(=O)Nc1nc2ccc(OC)cc2s1`: the Potency was 12.6 µM (active).
With `COc1cccc(-c2nc3ccccc3s2)c1`, the Potency was 0.252 µM (active).
On the same count and under the same terms, with `O=S(=O)(c1ccc(-c2nc3ccccc3s2)cc1)N1CCCC1` the figure was 2 µM (active).
As for `O=C(O)c1cccc(NC(=O)c2cccc(S(=O)(=O)N3CCc4ccccc4C3)c2)c1`, the “activity change, positive = activation” value is 20.6%.
As for `O=C(O)c1cccc(NC(=O)c2ccccc2NC(=O)c2ccccc2F)c1`, the “activity change, positive = activation” value was 1.45%.
Regarding `Cc1cccc(C(=O)Nc2ccccc2C(=O)Nc2ccc(C(=O)O)cc2)c1`, the Potency was 15.9 µM (active).
The same measure, in the same setting: with `COc1ccc2nc(NC(=O)CCc3ccc(OC)c(OC)c3)sc2c1` the figure was 12.6 µM (active); with `O=C(Nc1ccc(-c2nc3ccccc3s2)cc1)C1=COCCO1`, 0.01 µM (active).
`COc1ccc(CC(=O)Nc2ccc(-c3nc4ccccc4s3)c(C)c2)cc1`: the Potency is 14.2 µM (active).
The same measure, in the same setting: with `c1ccc2sc(-c3ccc4c(c3)OCO4)nc2c1` the figure was 0.225 µM (active); with `CCOc1ccc(C(=O)Nc2ccccc2C(=O)O)cc1`, 1.13 µM (active); with `O=C(Nc1cccc(-c2nc3ccccc3s2)c1)c1cc(-n2cnnc2)ccc1Cl`, 4.49 µM (active).
As to `CC(=O)Oc1ccc(C(=O)Nc2ccccc2C(=O)Nc2ccc(C(=O)O)cc2)cc1`, the “activity change, positive = activation” value is -3.44%.
For `O=C(Nc1ccc(Cl)cc1-c1nc2ccccc2s1)c1ccco1`, the Potency is 20 µM (active).
Still for that read-out and setting: with `COc1ccc2nc(NC(=O)c3ccc([N+](=O)[O-])o3)sc2c1` the figure was 4.49 µM (active); with `CCOc1ccc2nc(NC(=O)c3ccccc3)sc2c1`, 0.1 µM (active).
Still for that read-out and setting: in the case of `COc1ccc2nc(NC(=O)c3cccs3)sc2c1` it was 10 µM (active).
Regarding `COc1ccc(C(=O)Nc2ccccc2-c2nc3ccccc3s2)c(OC)c1`, the Potency was 22.5 µM (active).
Same read-out and setting: in the case of `COc1cc(OC)cc(-c2nc3ccccc3s2)c1` it was 3.56 µM (active); in that of `CC(C)c1ccc(-c2nc3ccccc3s2)cc1`, 0.0252 µM (active).
The same measure, in the same setting: with `COc1ccc(CC(=O)Nc2cccc(C(=O)Nc3ccccc3C(=O)O)c2)cc1OC` the figure was 5.04 µM (active); with `Cc1ccc(C(=O)O/N=C(\N)c2ccccn2)cc1`, 0.2 µM (active).
For the molecule `Nc1ccc(-c2nc3ccc(N)cc3s2)cc1`, the Potency was 0.283 µM (active).
`Cc1c(NC(=O)C(C)(C)C)cccc1-c1nc2ccccc2s1`: the Potency was 10 µM (active).
Still for that read-out and setting: in the case of `CCOc1ccc2nc(NC(=O)c3cc([N+](=O)[O-])ccc3N3CCOCC3)sc2c1` it was 5.04 µM (active); in that of `Cc1c(NC(=O)c2cccs2)cccc1-c1nc2ccccc2s1`, 20 µM (active).
